Mcl1 Bid PPI – disrupts binding of human Mcl-1 to Bid peptide | 220,000 tested, 0.97% active | AID 1021 | inhibition, % at 21.7 µM | Q07820 | TR-FRET Mcl-1/Bid-Dy647 peptide binding, 1536-well;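 active = compounds that cut the binding signal by more than half at the single screening dose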;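 note: His-tagged Mcl-1 with europium anti-His antibody binding Bid BH3 peptide; 0% = Mcl-1 plus peptide wells and 100% = peptide-only wells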
Target sequence (Q07820 whole entry, looked up): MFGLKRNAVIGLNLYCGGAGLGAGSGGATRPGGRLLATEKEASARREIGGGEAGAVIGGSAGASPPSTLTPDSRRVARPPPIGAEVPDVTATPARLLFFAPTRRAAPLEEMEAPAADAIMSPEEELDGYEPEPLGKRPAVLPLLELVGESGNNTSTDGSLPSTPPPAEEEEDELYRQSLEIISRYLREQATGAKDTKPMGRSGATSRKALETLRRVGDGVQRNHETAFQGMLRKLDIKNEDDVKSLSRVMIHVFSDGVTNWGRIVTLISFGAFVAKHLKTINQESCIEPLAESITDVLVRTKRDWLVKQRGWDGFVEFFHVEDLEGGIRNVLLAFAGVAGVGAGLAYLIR
eIF4E 4G PPI – inhibitors of eIF4E and eIF4G interaction in translation initiation. 220,000 tested, 0.37% active. TR-FRET eIF4E-eIF4GI(517-606) binding, 2 h. P63073+Q04637. inhibition, % at 21.7 µM;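 note: 0% = full FRET control wells and 100% = background wells lacking eIF4GI fragment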
p47phox inh – p47phox (human) inhibition. inhibition, % at 24.7 µM. p47phox/p22phox peptide binding, fluorescence polarization, 2 h. P14598. AID 1274. 220,000 tested, 0.53% active;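 note: 0% = p47phox with labelled peptide and 100% = labelled peptide alone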
Mcl1-Noxa inh – disrupts binding of human Mcl-1 to Noxa peptide; AID 1022; TR-FRET Mcl-1/Noxa peptide binding, 2 h; 220,000 tested, 1.5% active; inhibition, % at 21.7 µM;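 active = compounds that cut the protein-peptide binding signal by more than 50% relative to plate controls in a single-dose test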;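 note: His-tagged Mcl-1 with rhodamine Noxa BH3 peptide and terbium anti-His antibody; 0% = Mcl-1 plus Noxa peptide wells and 100% = peptide-only wells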
14-3-3 Bad PPI – disrupts binding of bovine 14-3-3 zeta to phospho-Bad peptide. P63103. TR-FRET 14-3-3zeta/Dy647-pBad peptide displacement, 1 h. inhibition, % at 21.7 µM. 220,000 tested, 0.71% active. AID 781;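 active = inhibition above about 70%, limit read from the data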;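 note: 0% = full 14-3-3 plus peptide FRET controls and 100% = background without 14-3-3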
Target sequence (P63103 whole entry, looked up): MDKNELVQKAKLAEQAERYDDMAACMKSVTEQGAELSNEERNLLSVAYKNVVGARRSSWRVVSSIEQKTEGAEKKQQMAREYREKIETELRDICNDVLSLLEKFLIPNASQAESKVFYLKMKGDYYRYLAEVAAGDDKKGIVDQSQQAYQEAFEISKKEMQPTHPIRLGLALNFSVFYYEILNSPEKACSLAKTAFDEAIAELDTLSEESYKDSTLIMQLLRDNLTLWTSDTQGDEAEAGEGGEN
Mcl-1 Bim block – inhibitors of Bim-Mcl-1 interaction, human | Q07820 | Bead-based flow cytometry, Bim peptide-Mcl-1 binding | inhibition, % at 10 µM | 190,000 tested, 0.1% active | AID 1009; in the data active = inhibition above about 40%;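 note: 0% = no compound tracer wells and 100% = peptide blocker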
* = called active by the depositor; . = not tested or not shown; ! = not active in a repeat; [ ] = dose if it differs, or a comment. In the library only some 3.3% were active in any assay of this set; here they are far more common.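 Rule for the calls, unless noted: active = inhibition above about 30% (limit read from the data); inactive = the rest.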

SMILES	Mcl1 Bid PPI	eIF4E 4G PPI	p47phox inh	Mcl1-Noxa inh	14-3-3 Bad PPI	Mcl-1 Bim block
O=C(Nc1ccccc1Cl)c1cnccn1	-23	-11	12	83*	-2	1
O=Cc1s/c(=N\S(=O)(=O)c2ccccc2)n(CCCCl)c1Cl	6	-1	-7	27	-3	3
O=c1oc2ccccc2cc1-c1csc(NN=C2CCCCC2)n1	-45	2	-11	7	-9	3
CC1CCN(C(c2ccc(N(C)C)cc2)c2nnnn2Cc2ccccc2)CC1 (centres undefined)	-5	11	-15	8	2	-6
Cn1c(CNc2ccccc2)nc2ccccc21	-34	3	0	4	8	-9
COc1ccc(CCNC(=O)COC(=O)Cc2cccc3ccccc23)cc1	-5	1	3	83*	9	-6
O=C(Cc1cccs1)Nc1ccc(S(=O)(=O)N2CCCCC2)cc1	24	-1	-60	66*	1	-2
O=C(CCNS(=O)(=O)c1ccc(Br)s1)N1CCCCC1	-25	-7	-2	16	-7	-1
O=C1N=c2ccccc2=C1c1sc(Nc2ccc(O)cc2)nc1O	50	37*	-77	83*	83*	1
CC(=O)Nc1ccc(/C=N/NC(=O)c2cc(-c3ccco3)nc3ccccc23)cc1	-21	2	-74	15	-11	.
COc1ccc2nc(NC(=O)c3sc4nc(C)cc(C)c4c3N)sc2c1	-27	-17	-26	53*	8	.
CCN1CCN(C(c2cccc(OC)c2)c2sc3nc(C)nn3c2O)CC1 (centres undefined)	-3	3	-11	-5	1	-4
O=C(COc1ccccc1Cl)c1ccc[nH]1	-5	33*	-8	50	35	1
CC(C)CCNC(=S)NC1CCCC1	-118	-1	7	-6	-16	-2
O=C1ON=C(c2ccccc2)/C1=C/c1cccnc1	-11	1	4	23	3	2
O=C(NCCc1cccs1)C1CC(c2ccccc2F)=NO1 (centres undefined)	-38	7	-5	2	-8	.
O=C1/C(=C\c2ccc(O)cc2)SC(=S)N1/N=C/c1ccc(O)cc1	24	0	-130	79*	15	.
Cc1cccc(-c2nc(Nc3ccc(N4CCOCC4)cc3)c3ccccc3n2)c1	25	14	-21	82*	-15	2
COc1cc(C2N(c3ccc(Cl)cc3)C(=O)C3CCCN32)cc(OC)c1OC (centres undefined)	-13	2	-22	0	-1	1
CN(C)c1ccc(/C=C2\C(=N)N3C(=NC2=O)Sc2cc(S(C)(=O)=O)ccc23)cc1	64*	-13	-60	60*	37	.
NC(=O)COC(=O)c1cccc(NS(=O)(=O)/C=C/c2ccccc2)c1	-27	12	-11	7	2	0
N#Cc1c(NC(=O)CSc2ncnc3sccc23)oc(-c2ccco2)c1-c1ccco1	-35	2	-74	97*	-1	3
CCN(CC)S(=O)(=O)c1cccc(-n2c(O)c(C=Nc3ccccc3C(=O)O)c3ccccc3c2=O)c1	-2	-3	-12	18	4	.
CCCCc1ccc(-n2c(Cc3cccs3)n[nH]c2=S)cc1	-27	1	-2	25	-10	-4
Cn1c(=O)c(C(=O)NCCO)c(O)c2ccccc21	8	1	-2	-42	6	-11
SMILES	Mcl1 Bid PPI	eIF4E 4G PPI	p47phox inh	Mcl1-Noxa inh	14-3-3 Bad PPI	Mcl-1 Bim block
Nc1ccc(-c2nc3cc([N+](=O)[O-])ccc3o2)cc1	13	3	-5	80*	0	.
CC(C)(C)OC(=O)C1C(=O)CC(C)(O)C(C(=O)OC(C)(C)C)C1c1cccnc1 (centres undefined)	-17	-1	-9	-3	80*	1
Cc1ccc(S(=O)(=O)N(CC(=O)N/N=C/c2cccc(Cl)c2)c2cccc3cccnc23)cc1	86*	-12	-6	-18	1	-1
Cc1cccc(NC(=S)c2nc3ccccc3s2)c1	103*	0	-5	-41	-3	-1
CCCOC(=O)c1ccc(OCC(O)CN2CCN(C(=O)c3ccccc3)CC2)cc1 (centres undefined)	0	34*	-3	17	60	-1
O=C(Nc1ccccc1C(=O)O)c1ccc(NC(=O)c2ccc(Br)o2)cc1	-21	-3	90*	-11	-16	-5
COc1ccc(CCN(Cc2nc3ccccc3c(=O)[nH]2)C(=O)C2CC2)cc1	-18	5	-5	1	-13	2
COC(=O)c1c(NC(=O)CN2C(=O)NC3(CCC(C(C)(C)C)CC3)C2=O)sc2c1CCCCC2 (centres undefined)	-45	4	-16	-22	0	-4
COc1ccc(N=Cc2c(O)c3ccccc3n2C(C)=O)cc1	-137	-9	31*	17	-4	.
N#C/C(=C1\CCCN1)c1nc2ccccc2c(=O)[nH]1	5	0	-12	15	6	0
COCCC1CCCCN1Cc1cn(-c2ccccc2)nc1-c1ccc2c(c1)OCO2 (centres undefined)	-23	3	1	8	-1	-1
Cc1cc(C)c(C)c(S(=O)(=O)ON2C(=O)c3ccccc3C2=O)c1C	-34	2	8	48	34	-2
Cc1ccccc1NC(=O)CSc1ccc(-c2ccco2)nn1	-12	10	-12	13	0	-3
Cc1ccc(NC(=S)N(CCCN2CCCC2)Cc2cccn2Cc2ccc(Cl)cc2)cc1Cl	-3	5	35*	5	25	0
Cc1ccc(-c2ccc(=O)n(CC(=O)N3CCN(c4cccc(C)c4)C(C)C3)n2)cc1 (centres undefined)	-11	-5	-5	19	5	-2
CO/N=C1\CCn2c1c(C)c1ccccc12	44	23	-3	9	71*	.
CN(C)S(=O)(=O)c1cccc(-c2nn(-c3ccccc3)cc2/C=C(\C#N)c2nc3ccccc3[nH]2)c1	5	-1	-100	4	-5	-3
CC(=O)n1cc(C(C[N+](=O)[O-])SCCN)c2ccccc21 (centres undefined)	53*	3	-5	53*	42	-8
COc1ccc(-c2cc(=O)oc3cc(OCC(=O)c4cccc([N+](=O)[O-])c4)ccc23)cc1	50	24	64*	46	70*[fluorescence artefact?]	2
COc1ccc2oc(=O)c(-c3csc(Nc4ccc(O)cc4)n3)cc2c1	40	0	-30	73*	17	0
CC(=O)N1C=Cc2c(c(C)c3c([nH]c4ccccc43)c2C)C1	-50	4	77*	-3	-6	.
CCOC(=O)C1CCN(C(=S)Nc2ccc(CC)cc2)CC1	-54	2	-2	0	-14	0
COc1cccc(C(=O)N2CCN(Cc3cccc(F)c3)CC2)c1	40	-6	-7	35	49	-3
